TTR transcr act – activators of transthyretin transcription; activation, % at 16.7 µM; hit rate 1.3% among 92,000; SH-SY5Y TTR promoter Gaussia luciferase, luminescence; 100% = recombinant luciferase protein wells;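 active means activation above the mean of all tested compounds plus 3 SD, cut at about 9.5% in these data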;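 further: cells exposed to compounds for one day before reading; 0% = median of all test compound wells on the plate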
TTR inh HuH7 – decreases TTR transcription in HuH7 cells in activator counter-screen | shares compounds with TTR transcr act | HuH7 TTR promoter-Gaussia luciferase reporter, luminescence | inhibition, % at 16.7 µM | hit rate 4% among 1,100;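 active means average inhibition above the solvent-only control wells' mean plus 3 SD, cut at about 15% in these data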;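 further: 0% = cells with DMSO only and 100% = cells with inhibitor control FD; inhibitors lower well luminescence so higher value means more inhibition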
TTR act confirm – human TTR transcription activation, confirmation; shares compounds with TTR transcr act; SHSY5Y TTR promoter Gaussia luciferase, luminescence; 100% = purified Lucia enzyme wells, no cells; activation, % at 16.7 µM; 1,100 tested, under 10 active; AID 1117280;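 active means mean activation above a set limit taken from the earlier primary screen, cut at about 11% in these data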;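 further: 0% = DMSO-treated cells and 100% = recombinant Lucia luciferase without cells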
Active calls of the source: *. The full list was thinned out, with hits kept by preference.

SMILES | TTR transcr act | others
COC(=O)C1=C(C)NC(=O)/C1=C\c1cc(C)n(-c2ccccc2F)c1C | 1
CC1CC1C(=O)OCC(=O)Nc1cccc([N+](=O)[O-])c1 (stereo not given) | 12* | TTR inh HuH7=-5;TTR act confirm=0
CCC(CC)c1nnc(NC(=O)CCN2C(=O)c3ccccc3C2=O)s1 | 15* | TTR inh HuH7=-18;TTR act confirm=0
CCCN1CNc2c(c(=O)[nH]c(=S)n2CCc2c(Cl)cccc2Cl)C1 | 0
O=C(Nc1ccccc1N1CCCCC1)c1cnccn1 | 2
COc1ccc(C2/C(=C(/O)c3ccc(F)cc3)C(=O)C(=O)N2CCCN(C)C)cc1 (stereo not given) | 12* | TTR inh HuH7=-11;TTR act confirm=1
COc1ccc(C=NNC(=O)CCCC(=O)NN=Cc2ccc(OC)c(OC)c2)cc1OC | 0
CCCCc1cc(=O)oc2cc(OCC(=O)NCCN3CCOCC3)c(Cl)cc12 | 11* | TTR inh HuH7=-25;TTR act confirm=2
O=C(Nc1ccc2c(c1)OCO2)O[C@@H]1CC[C@@]23CCCN2C(=O)CCC[C@H]3C1 | 0
S=C(Nc1cccc(Cl)c1)OCCN1CCCC12CCC(c1ccccc1)CC2 (stereo not given) | 0
COc1cccc(NC(=O)n2ccc3ccc(-c4ccc5cc[nH]c5c4)cc32)c1 | -1
O=C(NCCc1c[nH]c2ccccc12)OCc1cn(Cc2cccc(C(F)(F)F)c2)nn1 | -3
CC(C)CNC(=O)OCc1cn(Cc2ccccc2)nn1 | 2
Brc1ccc(-c2noc3c2-c2nc(C4CCCCC4)sc2CC3)cc1 | 14* | TTR inh HuH7=-4;TTR act confirm=0
CCc1ccc2[nH]c(=O)c(CN(Cc3ccco3)C(=S)NCC3CCCO3)cc2c1 (stereo not given) | 12* | TTR inh HuH7=-24;TTR act confirm=2
CCOC(=O)C1=C(C)NC(C)=C(C(=O)OCC)C1c1ccco1 | 0
O=C1CC(c2ccc3ccccc3c2)N=C2N(Cc3ccc4c(c3)OCO4)C/C(=C/c3ccccc3)N12 (stereo not given) | -1
Cc1noc(NC(=O)c2ccccc2C(F)(F)F)c1C#N | 12* | TTR inh HuH7=-25;TTR act confirm=1
O=C(COC(=O)c1ccc2ccccc2c1O)Nc1ccccc1 | 0
CN(C)CCNC(=O)/C=N/O | 1
COC(=O)[C@]1(CC(C)C)N[C@H](c2ccc(SC3CCCCC3)c(OC)c2)[C@@H]2C(=O)N(C)C(=O)[C@@H]21 | 0
C=CC[C@@H](CC(=O)NCCO)C(=O)N[C@@H](COC(=O)[C@@H](CC=C)CC(=O)OC(C)(C)C)Cc1ccccc1 | 6
O=C(C(=O)N1CCN(C/C=C/c2ccccc2)CC1)c1ccccc1 | 0
N=C(N)c1ccc(/C=C/c2ccc(C(=N)N)cc2O)cc1 | 0
CCCCCCCCNC(CO)(CO)CO | -2
SMILES | TTR transcr act | others
COc1cc([N+](=O)[O-])ccc1NC(=O)Cn1ccsc1=N | 0
COc1ccc(C2CC(c3cccs3)=NN2C(=S)Nc2ccccc2)cc1OC (stereo not given) | 1
COc1ccc(C(=O)N2CCN(C(=O)C3COc4ccccc4O3)CC2)cc1 (stereo not given) | 0
COc1ccc(C(c2nnnn2Cc2cccs2)N2CCC(C(N)=O)CC2)c(OC)c1 (stereo not given) | 1
C[C@H]1[C@H](c2ccccc2)Oc2cccc(N3CCCC3)c2S(=O)(=O)N1Cc1cccc(F)c1 | 8
CC(C)N1CCC(N2CCN(CCCn3cccn3)CC2CCO)CC1 (stereo not given) | 1
CCn1c(COc2ccc(=O)n(-c3ccccc3)n2)nnc1SC | -1
CCCC1CCC2(CCCN2CCOC(=S)Nc2ccccc2)CC1 (stereo not given) | -3
CCC(=O)Nc1cnc(NC(=O)c2cccc(F)c2)cc1C | 0
COC(=O)c1cc(OC)c(OC)c(OC)c1[N+](=O)[O-] | 1
Cc1ccc(S(=O)(=O)C2(C(=O)N3CCN(c4cc(C)ccc4C)CC3)CC2)cc1 | -3
Cc1cc(Cl)cc(C)c1OCCNCc1ccccc1 | -2
CSc1nnnn1-c1ccc(C)c(Cl)c1 | 0
O=C(N[C@@H](Cc1ccccc1)c1nc2ccccc2[nH]1)c1ccc([N+](=O)[O-])cc1 | 0
COc1ccc2c(c1)sc(=N)n2CC(=O)Nc1cc(C)cc(C)c1 | 1
CCCCCCC(=O)Oc1cccc(C2=CC(=O)CC(C)(C)C2=O)c1 | 9.7* | TTR inh HuH7=0;TTR act confirm=0
COc1ccc(CN(C(=O)Cn2nnc3ccccc32)C(C(=O)NC(C)(C)C)c2ccco2)cc1 (stereo not given) | 9.9* | TTR inh HuH7=-9;TTR act confirm=0
O=C(NCCc1nc2ccccc2[nH]1)/C(=C/c1ccco1)NC(=O)c1ccc(Br)cc1 | -1
